PubChem BioAssay
Active and inactive are the calls of the source.

Columns and labels:
[1] = compounds binding Alexa647 anti-His antibody – biochemical, small-molecule microarray, 635 nm fluorescence, artefact control for SMM control protein annotation, primary screen (AID 1128); conditions: higher = more signal;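 note: score merges feature fluorescence with signal-to-noise for each printed compound spot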
[2] = system: Human papillomavirus type 1a E7 protein (residues 1-88); experiment: HPV1a E7 small-molecule binders, primary screen, biochemical, small-molecule microarray, residues 1-88, 635 nm (AID 1129); conditions: small-molecule microarray binding, fluorescence 635 nm; higher = more signal
[3] = target: Focal adhesion kinase 1 (Homo sapiens) (UniProt Q05397); experiment: PTK2 protein binding on printed compound slides – biochemical, small-molecule microarray, 635/667 nm fluorescence, BSA, DTT, primary screen (AID 1130); conditions: 635 nm fluorescence, higher = more signal;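 note: composite of spot emission at 667 nm and signal to noise over triplicate slides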
Focal adhesion kinase 1 (Homo sapiens), sequence (Q05397 whole entry, looked up): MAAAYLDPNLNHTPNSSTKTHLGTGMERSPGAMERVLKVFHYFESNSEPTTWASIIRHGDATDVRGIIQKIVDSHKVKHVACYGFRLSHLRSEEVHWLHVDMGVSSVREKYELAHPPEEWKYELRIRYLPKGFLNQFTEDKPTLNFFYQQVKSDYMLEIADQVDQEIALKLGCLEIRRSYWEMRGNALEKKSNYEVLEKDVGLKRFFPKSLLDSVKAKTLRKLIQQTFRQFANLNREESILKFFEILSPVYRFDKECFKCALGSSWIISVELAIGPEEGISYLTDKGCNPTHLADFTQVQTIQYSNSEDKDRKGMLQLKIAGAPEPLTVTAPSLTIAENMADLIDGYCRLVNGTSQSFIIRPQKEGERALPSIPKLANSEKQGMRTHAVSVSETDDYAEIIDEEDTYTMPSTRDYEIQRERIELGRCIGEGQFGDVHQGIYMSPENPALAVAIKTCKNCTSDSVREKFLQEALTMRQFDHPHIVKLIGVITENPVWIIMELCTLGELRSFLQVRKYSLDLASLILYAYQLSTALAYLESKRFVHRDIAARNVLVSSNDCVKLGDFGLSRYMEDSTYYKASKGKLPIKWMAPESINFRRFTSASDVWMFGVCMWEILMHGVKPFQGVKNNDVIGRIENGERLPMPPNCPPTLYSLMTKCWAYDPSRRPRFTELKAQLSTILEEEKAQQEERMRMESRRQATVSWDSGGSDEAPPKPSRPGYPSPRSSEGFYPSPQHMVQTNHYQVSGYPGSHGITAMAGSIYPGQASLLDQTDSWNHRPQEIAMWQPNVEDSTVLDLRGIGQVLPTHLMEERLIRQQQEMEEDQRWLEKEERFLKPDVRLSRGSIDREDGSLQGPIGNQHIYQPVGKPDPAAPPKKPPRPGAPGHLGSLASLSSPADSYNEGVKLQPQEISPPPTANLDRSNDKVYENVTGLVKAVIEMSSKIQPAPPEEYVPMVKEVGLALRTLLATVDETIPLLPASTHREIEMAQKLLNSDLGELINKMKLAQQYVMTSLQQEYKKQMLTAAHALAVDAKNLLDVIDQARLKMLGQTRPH

[4] = system: Fibrinogen (Alexa647-labelled); experiment: Alexa647-fibrinogen binding to printed small molecules – biochemical, small-molecule microarray, 635/667 nm fluorescence, artefact control for SMM control-protein annotation, profiling panel (AID 1131); conditions: fibrinogen-A647 binding fluorescence, higher = more signal;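 note: z-score merges 667 nm fluorescence with per-spot signal-to-noise over triplicate slides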
[5] = target: Follistatin (Homo sapiens) (UniProt P19883); experiment: FST protein binding to printed compounds – biochemical, small-molecule microarray, 635/667 nm fluorescence, primary screen (AID 1132); conditions: 635 nm fluorescence, higher = more signal
Follistatin (Homo sapiens), sequence (P19883 whole entry, looked up): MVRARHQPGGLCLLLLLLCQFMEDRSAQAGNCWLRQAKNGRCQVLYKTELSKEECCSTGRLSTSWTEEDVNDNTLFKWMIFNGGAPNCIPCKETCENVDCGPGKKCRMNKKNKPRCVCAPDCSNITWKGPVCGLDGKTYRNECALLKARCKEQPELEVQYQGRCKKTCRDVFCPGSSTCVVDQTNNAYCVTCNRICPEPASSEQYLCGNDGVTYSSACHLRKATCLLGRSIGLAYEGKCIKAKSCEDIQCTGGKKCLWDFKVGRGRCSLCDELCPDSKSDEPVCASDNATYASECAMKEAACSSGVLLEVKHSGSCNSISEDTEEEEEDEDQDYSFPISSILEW

[6] = target: Fibroblast growth factor 2 (Homo sapiens) (UniProt P09038); experiment: basic fibroblast growth factor binding to printed compounds – biochemical, small-molecule microarray, 635/667 nm fluorescence, primary screen (AID 1133); conditions: FGF2, fluorescence 635/667, higher = more signal
Fibroblast growth factor 2 (Homo sapiens), sequence (P09038 whole entry, looked up): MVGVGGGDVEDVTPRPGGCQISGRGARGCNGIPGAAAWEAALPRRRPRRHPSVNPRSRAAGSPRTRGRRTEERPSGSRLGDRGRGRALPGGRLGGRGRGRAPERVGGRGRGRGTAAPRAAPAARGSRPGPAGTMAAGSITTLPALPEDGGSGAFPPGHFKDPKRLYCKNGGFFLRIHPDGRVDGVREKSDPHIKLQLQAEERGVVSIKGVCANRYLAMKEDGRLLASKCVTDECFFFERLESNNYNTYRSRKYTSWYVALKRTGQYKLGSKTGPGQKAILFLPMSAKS

[7] = JC-1 mitochondrial potential readout, lung cancer cells – cell-based, A549, JC-1 fluorescence, basal, 24 h, 100 nL, profiling panel (AID 1138); conditions: higher = more signal;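 note: A549 lung adenocarcinoma cells under basal conditions with no added stimulus; test concentration not given here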
Lefty1 = Lefty1 protein binding to printed compounds – biochemical, small-molecule microarray, 635/667 nm fluorescence, primary screen (AID 1139); conditions: fluorescence 635/667, higher = more signal
[8] = system: wheat germ agglutinin (Triticum aestivum), Alexa647-labelled; experiment: Alexa647-WGA lectin binding to printed small molecules – biochemical, small-molecule microarray, 635/667 nm fluorescence, artefact control for SMM control-protein annotation, profiling panel (AID 1140); conditions: WGA-A647 binding, 635 nm fluorescence, higher = more signal;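 note: score merges 667 nm feature emission with signal to noise over triplicate slides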
[9] = target: Luciferin 4-monooxygenase (Photinus pyralis) (UniProt P08659); experiment: inhibition of purified Photinus pyralis luciferase – biochemical, luminescence, purified enzyme, 2006 set, primary screen (AID 1141); conditions: purified firefly luciferase, SteadyGlo luminescence, 30 min; higher = more signal, called active from +8 up or from −8 down;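 note: cell-free assay with purified firefly luciferase at 100 ng per well in PBS; test concentration not given here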
Luciferin 4-monooxygenase (Photinus pyralis), sequence (P08659 whole entry, looked up): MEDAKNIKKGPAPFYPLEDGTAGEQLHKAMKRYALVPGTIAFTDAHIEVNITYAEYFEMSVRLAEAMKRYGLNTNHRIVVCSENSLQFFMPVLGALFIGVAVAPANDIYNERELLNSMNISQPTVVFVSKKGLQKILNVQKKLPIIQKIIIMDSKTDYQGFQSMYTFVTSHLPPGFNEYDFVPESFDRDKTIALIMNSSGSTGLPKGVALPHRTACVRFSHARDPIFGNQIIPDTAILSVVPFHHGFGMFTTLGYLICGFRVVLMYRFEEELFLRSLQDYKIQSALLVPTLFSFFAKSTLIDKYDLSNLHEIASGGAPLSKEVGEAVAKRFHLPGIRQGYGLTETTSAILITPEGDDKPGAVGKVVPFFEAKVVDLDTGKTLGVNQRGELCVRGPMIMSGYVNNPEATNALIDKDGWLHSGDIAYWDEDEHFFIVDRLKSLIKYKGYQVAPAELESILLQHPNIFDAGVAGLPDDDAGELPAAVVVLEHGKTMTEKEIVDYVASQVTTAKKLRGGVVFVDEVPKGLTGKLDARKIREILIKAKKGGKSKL

SMILES: COc1cc(O)c(C(=O)C=Cc2ccc3c(c2)OCO3)c(OC)c1
- composite z-score [1]: -0.132
- composite z-score [2]: -1.44
- composite z-score [3]: 0.0276
- composite z-score [4]: 0.0337
- composite z-score [5]: 0.4
- composite z-score [6]: -0.19
- z-score [7]: 0.209
- composite z-score (Lefty1): 0.707
- composite z-score [8]: 0.393
- z-score [9]: -5.1 (inactive)

SMILES: C[C@@H]1CC[C@H]2C(=O)O[C@@H](Cc3ccccc3)CN2[C@H]1c1ccc(Br)cc1
- composite z-score [1]: 2.07
- composite z-score [2]: 0.688
- composite z-score [3]: 0.217
- composite z-score [4]: 0.376
- composite z-score [5]: 0.397
- composite z-score [6]: 0.297
- z-score [7]: 0.362
- composite z-score (Lefty1): 0.495
- composite z-score [8]: 0.526
- z-score [9]: 0.178 (inactive)

SMILES: CCOC(=O)[C@H](Cc1ccccc1)NC(=O)CCC1CC(OC(=O)NCCc2ccc(F)cc2)CC2(CCCC(COC(=O)NCCc3ccccc3OC)O2)O1 (stereo not given in full)
- composite z-score [1]: 0.949
- composite z-score [2]: 1.15
- composite z-score [3]: 0.165
- composite z-score [4]: 0.916
- composite z-score [5]: 0.818
- composite z-score [6]: 0.888
- z-score [7]: -0.366
- composite z-score (Lefty1): 1.11
- composite z-score [8]: 0.441
- z-score [9]: 0.451 (inactive)

SMILES: CCOC(=O)[C@H](CC(C)C)NC(=O)CCC1CC(OC(=O)NCc2cccc3ccccc23)CC2(CCCC(COC(=O)NCCOC)O2)O1 (stereo not given in full)
- composite z-score [1]: 0.427
- composite z-score [2]: 1.19
- composite z-score [3]: 0.175
- composite z-score [4]: 0.959
- composite z-score [5]: 0.602
- composite z-score [6]: 0.648
- z-score [7]: -0.157
- composite z-score (Lefty1): 0.436
- composite z-score [8]: 0.167
- z-score [9]: 0.561 (inactive)

SMILES: C[C@@H]1C=CCC(=O)OC[C@H]2O[C@@H](C=C[C@@H]2O)[C@H](C)C=CCC(=O)OC1
- composite z-score [1]: 0.341
- composite z-score [2]: -0.813
- composite z-score [3]: 1.7
- composite z-score [4]: -1.06
- composite z-score [5]: 1.56
- composite z-score [6]: 1.98
- z-score [7]: 2.16
- composite z-score (Lefty1): 1.71
- composite z-score [8]: -0.513
- z-score [9]: -1.82 (inactive)

SMILES: COc1ccc(O[C@H]2C=C[C@@H](c3ccccc3)O[C@@H]2COC(=O)CCC(C)=NO[C@@H]2O[C@H](COC(C)=O)[C@@H](OC(C)=O)[C@H](OC(C)=O)[C@H]2OC(C)=O)cc1
- composite z-score [1]: 0.487
- composite z-score [2]: 0.795
- composite z-score [3]: -0.234
- composite z-score [4]: 0.708
- composite z-score [5]: 0.293
- composite z-score [6]: 0.641
- z-score [7]: -0.388
- composite z-score (Lefty1): 0.742
- composite z-score [8]: 0.262
- z-score [9]: 1.16 (inactive)

SMILES: CCc1cc2c(nc1CC)CCN(CCC(C)=NO[C@H](C)c1cn([C@@H]3COC[C@H]3O)nn1)C2
- composite z-score [1]: -0.0963
- composite z-score [2]: -0.139
- composite z-score [3]: -0.162
- composite z-score [4]: 0.522
- composite z-score [5]: 0.523
- composite z-score [6]: 0.305
- z-score [7]: 0.537
- composite z-score (Lefty1): 0.204
- composite z-score [8]: 0.199
- z-score [9]: 0.221 (inactive)

SMILES: O=C1C2=CC[C@H]3C(=O)N(c4cccc(Oc5ccccc5)c4)C(=O)[C@H]3[C@H]2[C@H](O)[C@@H]2O[C@H]12
- composite z-score [1]: 0.703
- composite z-score [2]: 0.185
- composite z-score [3]: -0.0765
- composite z-score [4]: -0.156
- composite z-score [5]: 0.916
- composite z-score [6]: 0.425
- z-score [7]: -0.633
- composite z-score (Lefty1): 0.755
- composite z-score [8]: 0.0467
- z-score [9]: -1.27 (inactive)

SMILES: CCCCC#C[C@@H]1C=C[C@H](Oc2cc(OC)c(OC)c(OC)c2)[C@@H](COC(=O)OCC)O1
- composite z-score [1]: 0.054
- composite z-score [2]: -0.637
- composite z-score [3]: -0.253
- composite z-score [4]: 0.388
- composite z-score [5]: 0.135
- composite z-score [6]: 0.265
- z-score [7]: 2.36
- composite z-score (Lefty1): 0.386
- composite z-score [8]: -0.0925
- z-score [9]: -1.12 (inactive)

SMILES: CCOC(=O)[C@H](Cc1ccccc1)NC(=O)CCC1CC(OC(=O)NCc2cccc3ccccc23)CC2(CCCC(COC(=O)NCc3cccc(C(F)(F)F)c3)O2)O1 (stereo not given in full)
- composite z-score [1]: 0.419
- composite z-score [2]: 0.565
- composite z-score [3]: 0.219
- composite z-score [4]: 0.193
- composite z-score [5]: -0.0637
- composite z-score [6]: 0.0858
- z-score [7]: 1.94
- composite z-score (Lefty1): 0.0217
- composite z-score [8]: 0.0961
- z-score [9]: -0.114 (inactive)

SMILES: CC(C)=CCCC(C)=CCON=C1C[C@@H](O)[C@@H](O)[C@@H]2[C@@H]3C(=O)N(Cc4ccccc4)C(=O)[C@@H]3CC[C@@H]12
- composite z-score [1]: 0.546
- composite z-score [2]: -0.369
- composite z-score [3]: -0.0506
- composite z-score [4]: -0.266
- composite z-score [5]: 1.07
- composite z-score [6]: 1.44
- z-score [7]: 0.071
- composite z-score (Lefty1): 0.894
- composite z-score [8]: -0.0507
- z-score [9]: 1.19 (inactive)

SMILES: COC(=O)CC=C[C@@H](C)[C@@H](C=NOC(C)CN1CCCc2nc(C)c(C)cc21)OC (stereo not given in full)
- composite z-score [1]: 0.333
- composite z-score [2]: 0.464
- composite z-score [3]: 0.0673
- composite z-score [4]: 0.233
- composite z-score [5]: 0.6
- composite z-score [6]: 0.604
- z-score [7]: -0.27
- composite z-score (Lefty1): 0.677
- composite z-score [8]: -0.0665
- z-score [9]: 0.423 (inactive)

SMILES: COC(=O)CC=C[C@@H](C)[C@@H](C=NO[C@@H]1O[C@H](COC(C)=O)[C@@H](OC(C)=O)[C@H](OC(C)=O)[C@H]1OC(C)=O)NS(=O)(=O)c1ccc(C)cc1
- composite z-score [1]: -0.588
- composite z-score [2]: -0.231
- composite z-score [3]: 0.14
- composite z-score [4]: -0.083
- composite z-score [5]: 0.484
- composite z-score [6]: 0.35
- z-score [7]: -0.63
- composite z-score (Lefty1): 0.647
- composite z-score [8]: -0.986
- z-score [9]: 1.08 (inactive)

SMILES: C#CCCCON=C1[C@H]2CCn3c(=O)n(C)c(=O)n3[C@H]2[C@H](O)[C@@H]2O[C@H]12
- composite z-score [1]: 0.196
- composite z-score [2]: 0.746
- composite z-score [3]: -0.103
- composite z-score [4]: 0.615
- composite z-score [5]: 0.72
- composite z-score [6]: 0.916
- z-score [7]: 1
- composite z-score (Lefty1): 0.363
- composite z-score [8]: -0.0602
- z-score [9]: -1.25 (inactive)
